Experimental data published in PubChem BioAssay AID1508600 (Functional Genomics Laboratory (NCATS/FGL), 2020).
The whole screen tested about 53,000 sequences, of which about 3,700 (7%) were called active.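 Rule for the calls: active = gene knockdowns whose robust z-score for IL-1 alpha signal is at least 2 or at most -2, so actives lie on both sides; inactive = the rest.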 Only a selection was taken, and actives are over-represented in it overall.

Test: Components of the Cytosolic LPS Sensing Pathway: Gene Identification via Genome-wide siRNA Screen;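 note: robust z of the log signal after scaling to non-targeting control siRNA wells of the plate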
Conditions: RAW264.7 macrophages, IL-1a HTRF, actives lie on both sides, screened at 100 nM (by protocol), cells primed 5 h with Pam3CSK4 first
In short: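 Cells (RAW264.7, 1×10^4 per well) were transfected with siRNA at 100 nM and cultured 48h at 37 degrees C. Pam3CSK4 was added for 5 hours; LipidA transfection followed for 24 hour. IL-1a was then measured by HTRF.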

z-score, inactive:
GGAAAAUGCUGUCCAGUGGTT against Rdh11 -0.858
GGAGUACCUGUGGUGCAUUTT against Ahcy 0.213
CGGGAAGUAAACAUUUCCATT against Rassf6 0.527
GGGUAAAAGUAGCUGCCCUTT against Trp53inp2 -0.401
GGACUCCAACCACACUAUCTT against Rab4b 0.847
GGUUAGUAUGUAGCUCCCATT against Olfr982 -0.401
CGCGCAGAUGCACCAGAUUTT against 2610028H24Rik 1.12
CCUCACAAAUAUACAGUUCTT against Pira2 0.519
GGAUGAUGUGAUGAAGAUCTT against Fgfr4 -0.0955
CCUGAUUGUCUUCAAUGGGTT against Cant1 -0.84
CCCAAGCAAUUACAGUACUTT against Olfr263 -0.543
GGUACUAAAGAAAUAUCCCTT against Sirt7 0.736
GCAAUACGAAGGCGAAAGCTT against P3h4 -1.68
GGAAAGUUCCAAGUUACCATT against Arl13b 1.18
CCAUCAAGCGAUUUGUGGUTT against Rnf103 -0.156
GCAGAAUGUCACUAAGUGCTT against Sdcbp2 0.271
GGAGGAGAAUGCCACAACUTT against Cd320 -0.227
GGAUGUAACAUUUCUUCAATT against Rmi1 0.567
GCUAAUCAACAAUGUCGCCTT against Atp5b 0.781
GGAUCUGACAAGGUACAAGTT against Acsm5 0.145
CCAGAAGUGAUCGCCUCUUTT against Zfp300 1.16
ACAUGACAAACAACACUAUTT against Olfr960 -0.891
CGUCUAGGAAGGAAACAGGTT against Stk32a -1.54
GGAUAUUGCCAGUAAUUAATT against Kif21a 0.212
GGUUGUGAUCAAUUAUUCATT against Evl 1.27
GGAAACAGAGCAAGGAAAATT against Gas7 0.613
GGCAGUUAACACUUAAUGATT against Foxp2 0.609
GCUGAUGGACUCAAGAAAGTT against Zbed5 -0.805
GCUGCACAAGUGAUAUCCGTT against Trim26 0.397
GCAAACUCCAGCUCAACGATT against Galnt4 -1.19
GGAAGAAGCAGGUGAUUAATT against Grb14 -1.24
CCGUACAUAUGGUGAUCCATT against Rtn1 -0.162
GGCAGGAUAUGUAUUCUGATT against Tmem121b 1.15
CCACUUAAAAUUCAUUCCUTT against Arl6ip1 -0.21
GGUCGUCCAGCUGAAGAACTT against Mecr 0.721
GGCUUAUGUGAUUUUGAUUTT against Gpr63 -0.628
GGAAAAUGGAGAACUAAAGTT against Uxs1 1.88
GCUCAAAUAACUCCACCACTT against Pola1 -1.73
GGAUUUUCUCUAUGCAGGCTT against Dcaf15 0.0862
GGAAGCACGUUGGAAGGAUTT against Olfr845 0.461
CCAGAUACUUCUCAUGGCGTT against Dipk1b -0.0671
GGCUCAAAGUUUUCAGAGATT against Kctd14 -0.0155
GAGUGUCUUGAACACAGCCTT against Olfr635 -0.0711
GGACAUUGAGUCAAAAAUCTT against Slc19a2 -0.966
CCAUCAAGAUCUCUCAGUATT against A630091E08Rik -1.25
GGUGAAGCAGUUUGACUUCTT against Rbm18 0.0154
GCUGAUGUGAAUGGCUCACTT against Gmeb2 -1.02
GGAGGAAGUUGAAAAUGAATT against Myom2 0.157
GGGAGUUCUCUAAAUGCUUTT against Olfr482 1.52
GGGAGAGUUCCAUAAAUUGTT against Narf -0.728
GCUUUUAACAUCGAGUAAUTT against Top2b -0.627
GGGAUUCUUUUUGUGGAAATT against Trim62 0.636
GGAUUAUCAAUGAAUAGCATT against Gabrb2 0.913
GGACAAUUGGGCCAAACUGTT against Mpv17 0.103
CCAAGGACUCUCAUCUGUUTT against Zfp474 -0.712
GGAAUUAAGUCAUCAGGAATT against Slc6a5 -0.763

z-score, active:
GCUUUGGUGCACUUGCUUUTT against Akr1c13 2.2
CCAUUUCUCACCAGUGAUCTT against Gm5535 -2.61
GGUCCCAUUCAGUGUGUGUTT against Cdk10 2.98
GGUUUGUCAAUGAUACUAATT against Adam17 2.49
GGAAAUCUACAUCAUGGCUTT against Ift140 -2
GGUCAUGGCUGGAUUUCUUTT against Olfr1462 -2.42
GGUGAAUUCAACUCUCUAATT against Decr1 2.43
GGUUGAAAAUGGAAGAGUATT against Mbnl2 -2.27
GCCUUAUGGUUUUGUAUUUTT against Nap1l1 -2.38
GGCAGAAAAGAUGGAAAAUTT against Evi5l -2.1
GGAUAUCGAGGAGAUGAUCTT against Aoc3 -2.17
GGAAGUAGCUUAUUGUUCUTT against Polr2b -2.69
GGUGGUACGCAAUCAAAAGTT against Galnt17 2.46
